PubChem BioAssay (Tox21)
Inconclusive results are not listed. Calls of active or inactive are those of the source. The call rests on the fitted dose curve; in most records, active means well fitted activation curve with a large enough effect in the signal ratio in the repeat runs (not every such curve was filed as active); inconclusive means weak or mixed curves, or effect the other way; inactive means flat fitted curve, though single readings scatter; the % refers to the signal ratio.

Each compound was assayed against Bile acid receptor (Homo sapiens) (UniProt Q96RI1) (assay: qHTS assay to identify small molecule agonists of the farnesoid-X-receptor (FXR) signaling pathway (AID 743220)). Details: HEK293T FXR-UAS-bla, beta-lactamase FRET ratio, 16 h; series mostly up to 62.6 µM.
Source text: National Center for Advancing Translational Sciences [NCATS]
NIH Chemical Genomics Center [NCGC]
U.S. Environmental Protection Agency [EPA]
National Institutes of Environmental Health Sciences [NIEHS]
National Toxicology Program [NTP]
U.S. Food and Drug Administration [FDA]
The farnesoid-X-receptor (FXR), a nuclear hormone receptor, is highly expressed in liver, intestine, kidney and adrenal cortex. Natural ligands of FXR are the bile acids (Cholic acid, Chenodeoxy cholic acid etc). FXR is an important regulator of diverse metabolic pathways, including the bile acid homeostasis, lipid and glucose metabolisms. FXR regulates the expression of target genes by binding either as a monomer or as a heterodimer with the retinoid X receptor (RXR). Numerous studies have reported that FXR exerts protective function during cholestasis, diabetes, liver regeneration, and cancer. To identify compounds that activate FXR signaling, GeneBLAzer FXR-UAS-bla HEK 293T cell line (Invitrogen, Carlsbad, CA) containing a beta-lactamase reporter gene under the control of a UAS response element was used to screen the Tox21 10K compound library.
Tox21 Assay Protocol Summary:
FXR-bla cells were dispensed at 5000 cells/5uL/well in 1536-well black wall/clear bottom plates using a Multidrop Combi (Thermo Fisher Scientific, Waltham, MA) dispenser. After the assay plates were incubated at 37C and 5% CO2 for 5 h, 23 nL of compounds dissolved in DMSO, positive controls or DMSO only was transferred to the assay plate by a Pintool station (Kalypsys, San Diego, CA). The assay plates were incubated at 37C for 16 h. After 1 uL of LiveBLAzerTM B/G FRET substrate was added using a Bioraptr Flying Reagent Dispenser (FRD) workstation (Beckman Coulter, Indianapolis, IN), the plates were incubated at room temperature for 2 h, and fluorescence intensity was measured by an Envision plate reader (PerkinElmer, Shelton, CT).

Chain of Bile acid receptor (Homo sapiens) (Q96RI1 whole entry, looked up): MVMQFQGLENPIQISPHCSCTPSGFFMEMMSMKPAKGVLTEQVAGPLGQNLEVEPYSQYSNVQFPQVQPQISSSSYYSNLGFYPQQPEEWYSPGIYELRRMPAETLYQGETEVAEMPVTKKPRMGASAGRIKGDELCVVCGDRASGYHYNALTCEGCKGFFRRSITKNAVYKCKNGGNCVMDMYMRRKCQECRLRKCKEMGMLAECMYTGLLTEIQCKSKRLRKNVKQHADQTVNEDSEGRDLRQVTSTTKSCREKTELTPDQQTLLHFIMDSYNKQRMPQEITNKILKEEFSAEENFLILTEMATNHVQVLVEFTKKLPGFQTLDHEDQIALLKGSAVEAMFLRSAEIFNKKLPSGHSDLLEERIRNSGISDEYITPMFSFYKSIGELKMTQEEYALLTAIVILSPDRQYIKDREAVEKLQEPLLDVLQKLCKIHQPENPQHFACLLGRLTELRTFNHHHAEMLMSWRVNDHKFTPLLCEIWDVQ

| SMILES | outcome |
| --- | --- |
| CN(C)CCCN1c2ccccc2Sc2ccc(Cl)cc21 | inactive |
| C=C[Si](OCCOC)(OCCOC)OCCOC | inactive |
| CC1(C)NC(=O)N(c2ccc([N+](=O)[O-])c(C(F)(F)F)c2)C1=O | inactive |
| Cc1ccc(C)c(O)c1 | inactive |
| COC(=O)c1ccc(C)cc1 | inactive |
| Cc1ccc([N+](=O)[O-])c(C)c1 | inactive |
| CCc1cccc2c3c([nH]c12)C(CC)(CC(=O)O)OCC3 (stereo not given) | inactive |
| CCOC(=O)C(C)Oc1ccc(Oc2cnc3cc(Cl)ccc3n2)cc1 (stereo not given) | inactive |
| CC(=O)[C@H]1CC[C@H]2[C@@H]3CC=C4C[C@@H](O)CC[C@]4(C)[C@H]3CC[C@]12C | inactive |
| NCCOCCO | inactive |
| CC(=O)[C@@]1(O)CC[C@H]2[C@@H]3C[C@H](C)C4=CC(=O)C=C[C@]4(C)[C@@]3(F)[C@@H](O)C[C@@]21C | inactive |
| CCCCCCCC/C=C\CCCCCCCC(=O)O | inactive |
| CN(Cc1cnc2nc(N)nc(N)c2n1)c1ccc(C(=O)N[C@@H](CCC(=O)O)C(=O)O)cc1 | inactive |
| CCC(Cc1c(I)cc(I)c(N)c1I)C(=O)O (stereo not given) | inactive |
| O=C(O)c1ccc(O)cc1 | inactive |
| c1ccc2cc3ccccc3cc2c1 | inactive |
| CC/C(=C(/CC)c1ccc(O)cc1)c1ccc(O)cc1 | inactive |
| C=CCNCC=C | inactive |
| CC(=O)OC(C)C | inactive |
| CCCOCCO | inactive |

| SMILES | outcome |
| --- | --- |
| CC1(C)OC(=O)NC1=O | inactive |
| CC(C)[N+](C)(CCOC(=O)C1c2ccccc2Oc2ccccc21)C(C)C | inactive |
| c1ccc2c(c1)ccc1cc3c(ccc4ccccc43)cc12 | inactive |
| O=C(CCCN1CCC(O)(c2ccc(Cl)cc2)CC1)c1ccc(F)cc1 | inactive |
| Nc1cc(Cl)c(N)c(Cl)c1 | inactive |
| O=C(O)COCCN1CCN(C(c2ccccc2)c2ccc(Cl)cc2)CC1 (stereo not given) | inactive |
| O=C(O)CCCCCCCCCCCC(=O)O | inactive |
| CCCCCC=O | inactive |
| CCO[Si](CCCNC(N)=O)(OCC)OCC | inactive |
| Oc1c(Cl)ccc(Cl)c1Cl | inactive |
| C1CN(SSN2CCOCC2)CCO1 | inactive |
| COc1cc([C@H]2Oc3cc([C@H]4Oc5cc(O)cc(O)c5C(=O)[C@@H]4O)ccc3O[C@@H]2CO)ccc1O | inactive |
| CCCCCCOCCOCCO | inactive |
| Cc1ccc(C(C)(C)C)c(O)c1 | inactive |
| CN(C)/N=N/c1nc[nH]c1C(N)=O | inactive |
| IC(I)I | inactive |
| CC/C=C\C/C=C\C/C=C\CCCCCCCC(=O)O | inactive |
| C=CC(C)(O)CCC=C(C)C (stereo not given) | inactive |
| CC(C)(C)c1cccc(C(C)(C)C)c1O | inactive |
| Brc1nc2ccccc2s1 | inactive |
